An excerpt weighted towards active compounds, which were near 1.2% of everything screened.
PfHsp40 rescue: rescue of yeast from PfHsp40 toxicity, primary screen, S. cerevisiae, ATP luminescence; S. cerevisiae expressing PfHsp40, growth rescue; growth rescue, % at 12.5 µM; 340,000 tested, 0.68% active; in the data active = growth rescue above about 28%, passing the limit was not always enough;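 also: yeast W303a lacking pdr1 and pdr3 grown in galactose medium; growth measured after three days at 30 °C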
TcdB inh: TcdB glycohydrolase inhibitors, primary screen, biochemical, single point, plate reader | Toxin B (Clostridioides difficile), P18177 | TcdB glycohydrolase enzymatic assay | inhibition, % at 9.99 µM | 350,000 tested, 0.24% active | AID 652162, 2013; in the data active = inhibition above about 10%
PrP 5UTR inh: inhibition of PrP 5' UTR reporter expression. cell-based PrP 5' UTR mRNA reporter, plate reader. inhibition, % (concentration not given with the values). 340,000 tested, 0.35% active. AID 488862, 2010; in the data active = inhibition above about 52%; also: 0 = median of the neutral control wells
Yp Topo-I inh: Yersinia pestis topoisomerase I inhibitors, primary screen, biochemical, cleavage product accumulation, plate reader, single point | DNA topoisomerase I (Yersinia pestis CO92) | activity, % at 10 µM | AID 504884, 2011 | Y. pestis Topo-I cleavage product accumulation | 360,000 tested, 0.064% active; in the data active = activity above about 50%, passing the limit was not always enough
Mtb BioA inh: M. tuberculosis BioA enzyme inhibitors, primary screen, biochemical, plate reader, single point, HTS; 360,000 tested, 0.096% active; inhibition, % at 9.99 µM; purified M. tuberculosis BioA enzyme; 7,8-diaminopelargonic acid synthase BioA (Mycobacterium tuberculosis); in the data active = inhibition above about 40%
FadD28 binding: inhibitors of FadD28 bisubstrate probe binding, primary screen, biochemical, fluorescence polarization, single point; inhibition, % at 12.5 µM; 360,000 tested, 0.22% active; Mycobacterium tuberculosis FadD28 fatty-acid-AMP ligase; AID 588549, 2011; in the data active = inhibition above about 8.5%, passing the limit was not always enough
PrP 5UTR single: prion 5' UTR mRNA inhibition, cherry-pick retest. cell-based prion protein 5' UTR reporter, plate reader. 1,100 tested, 48% active. inhibition, % at 2.5 µM. shares compounds with PrP 5UTR inh; in the data active = inhibition above about 54%
An asterisk follows results filed as active.

How did Cc1cccc(C(=O)O/N=C(\N)c2ccccn2)c1 do in these assays?
PfHsp40 rescue: -2; TcdB inh: 1; PrP 5UTR inh: 56*; Yp Topo-I inh: 8; Mtb BioA inh: 1; FadD28 binding: -2; PrP 5UTR single: 75*

Results for C/C=C/c1ccc([C@H]2[C@@H](CO)N(CC3CCOCC3)C23CN(S(=O)(=O)CC)C3)cc1 ?
TcdB inh: -4

What do the screens show for `CCCCCCN1C=CC(=C2C(=O)c3ccccc3C2=O)C=C1`?
PfHsp40 rescue: 1; TcdB inh: 1; PrP 5UTR inh: 72*; Yp Topo-I inh: -6; Mtb BioA inh: 0; FadD28 binding: -2; PrP 5UTR single: 72*

How did Cc1cc(C)nc(NC(=O)/C=C/c2ccccc2Cl)n1 do in these assays?
PfHsp40 rescue: 1; PrP 5UTR inh: -37; Yp Topo-I inh: -3; FadD28 binding: -7

How did CN(C)CC(=O)N[C@H]1CC[C@H](CC(=O)NCc2ccccc2F)O[C@@H]1CO do in these assays?
TcdB inh: 1; Mtb BioA inh: -2

What do the screens show for `COc1ccc(-c2nsc3c(N4CCCCC4C)ncnc23)cc1` (stereo not given)?
PfHsp40 rescue: 2; TcdB inh: 1; PrP 5UTR inh: 87*; Yp Topo-I inh: -5; FadD28 binding: 1; PrP 5UTR single: 83*

How did Cn1cc(C(=O)OCC(=O)NC2(C#N)CCCCC2)c2ccccc21 do in these assays?
PfHsp40 rescue: 1; TcdB inh: 1; PrP 5UTR inh: -23; Yp Topo-I inh: -3; Mtb BioA inh: 0; FadD28 binding: -2

Results for C[C@@H]1CCCCO[C@@H](CN(C)Cc2ccncc2)[C@H](C)CN([C@H](C)CO)C(=O)c2cc(NC(=O)C3CCCCC3)ccc2O1 ?
TcdB inh: 1; Mtb BioA inh: 0

Results for CCOc1ccc(C(=O)c2cc([N+](=O)[O-])ccc2N2CCOCC2)cc1 ?
PfHsp40 rescue: 1; TcdB inh: 1; PrP 5UTR inh: 58*; Yp Topo-I inh: 5; FadD28 binding: -2; PrP 5UTR single: 72*

Results for COc1cc2cc(C(=O)N3CC(COS(C)(=O)=O)c4ccc(O)cc43)[nH]c2c(OC)c1OC (stereo not given) ?
PfHsp40 rescue: 63*; PrP 5UTR inh: 97*; Yp Topo-I inh: -4; FadD28 binding: 2; PrP 5UTR single: 97*

How did CC(C)C#Cc1cnc2c(c1)C(=O)N([C@@H](C)CO)C[C@@H](C)[C@@H](CN(C)Cc1ccccc1F)O2 do in these assays?
TcdB inh: 1; Mtb BioA inh: 3

What do the screens show for `CN(C)C(=O)C[C@H]1C=C[C@@H](NC(=O)NC2CCCCC2)[C@@H](CO)O1`?
TcdB inh: -1; Mtb BioA inh: 0

Results for C[C@@H]1CN([C@H](C)CO)S(=O)(=O)c2ccc(C#CCN(C)C)cc2O[C@H]1CN(C)C(=O)C1CCC1 ?
TcdB inh: 1; Mtb BioA inh: -1

What do the screens show for `C[C@H](CO)N1C[C@H](C)[C@H](CN(C)C)Oc2ncc(C3=CCCC3)cc2C1=O`?
TcdB inh: 0; Mtb BioA inh: -1

What do the screens show for `COc1cccc(S(=O)(=O)N2CC3(CN[C@H](CO)c4[nH]c5cc(OC)ccc5c43)C2)c1`?
TcdB inh: -1

How did CCN(CC)Cc1cc(C(C)(C)C)cc(N2CCOCC2)c1O do in these assays?
PfHsp40 rescue: -2; TcdB inh: -2; PrP 5UTR inh: 73*; Yp Topo-I inh: 1; FadD28 binding: -1; PrP 5UTR single: 4

How did CN1C(=O)c2cc(NC(=O)c3ccccc3Cl)ccc2OC[C@H]2O[C@H](CC(=O)NCC(F)(F)F)CC[C@@H]21 do in these assays?
TcdB inh: -2; Mtb BioA inh: -2

What do the screens show for `S=C(Nc1ccccc1)Nc1ccc(OCc2ccc(Cl)cc2Cl)cc1`?
PfHsp40 rescue: 0; PrP 5UTR inh: 89*; Yp Topo-I inh: 7; Mtb BioA inh: -2; FadD28 binding: -2; PrP 5UTR single: 87*

How did CC1CCc2nc(NC(=O)c3ccco3)sc2C1 (stereo not given) do in these assays?
PfHsp40 rescue: 0; PrP 5UTR inh: 57*; Yp Topo-I inh: 4; Mtb BioA inh: -1; FadD28 binding: -4; PrP 5UTR single: 54*

Results for COc1ccc(COC(=O)C2=C(C)NC(=O)NC2c2ccc(O)c(OC)c2)cc1 (stereo not given) ?
PfHsp40 rescue: 0; TcdB inh: 3; PrP 5UTR inh: -15; Yp Topo-I inh: 0; Mtb BioA inh: 2; FadD28 binding: -4

How did Cc1ccc(/C=C2\SC(=S)N(CCC(=O)NNC(=O)c3ccccc3O)C2=O)cc1 do in these assays?
PfHsp40 rescue: 0; TcdB inh: 8; PrP 5UTR inh: -6; Yp Topo-I inh: 8; Mtb BioA inh: -1

How did CC(=O)c1sc(NCc2ccc(C)cc2)nc1C do in these assays?
PfHsp40 rescue: 0; TcdB inh: 2; PrP 5UTR inh: -53; Yp Topo-I inh: 10; Mtb BioA inh: 7; FadD28 binding: 0

What do the screens show for `O=C(Nc1cccc(Cl)c1)Nc1cccc(Cl)c1`?
PfHsp40 rescue: -1; PrP 5UTR inh: -27; Yp Topo-I inh: 3; Mtb BioA inh: -1; FadD28 binding: -1

How did COc1ccc(N/C=C/C(=O)c2cc(OC)c(OC)c(OC)c2)cc1 do in these assays?
PfHsp40 rescue: 1; TcdB inh: 1; PrP 5UTR inh: 71*; Yp Topo-I inh: -4; Mtb BioA inh: 2; FadD28 binding: -4; PrP 5UTR single: 89*

What do the screens show for `COc1ccccc1C#Cc1ccc([C@H]2[C@H]3CN(C(=O)C4CC4)CCCCN3[C@H]2CO)cc1`?
TcdB inh: -7; Mtb BioA inh: -3

How did CCOc1ccc(/C=C2\SC(=S)N(CCC(=O)O)C2=O)cc1 do in these assays?
PfHsp40 rescue: 2; TcdB inh: 1; PrP 5UTR inh: 68*; Yp Topo-I inh: 17; FadD28 binding: -1; PrP 5UTR single: 71*

What do the screens show for `O=C1c2cccc3cc([N+](=O)[O-])cc(c23)C(=O)N1CCN1CCCC1`?
PfHsp40 rescue: 0; TcdB inh: 1; PrP 5UTR inh: 90*; Yp Topo-I inh: -15; Mtb BioA inh: 0; FadD28 binding: -5; PrP 5UTR single: 82*

From PubChem
